Source: PubChem BioAssay (National Center for Advancing Translational Sciences (NCATS))
ELG1 genotox – qHTS screen for small molecules that induce genotoxicity in human embryonic kidney (HEK293T) cells expressing luciferase-tagged ELG1; Potency, µM (series often up to 46 µM), for inactives: at the top dose activity change, positive = activation, usual class: activators; HEK293T ELG1-luciferase reporter, luminescence, 16 h; 330,000 tested, 1.3% active; also: % of control where 0% means no effect; nearly all actives have a fitted effect of over 60% in size
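HEK293T cells expressing luciferase-tagged ELG1 were exposed to compound or DMSO vehicle for 16 hr at 37 °C and 5% CO2. Luciferase activity was then measured with ONE-Glo after 30 min at room temperature.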
FLuc counter – qHTS profiling assay for firefly luciferase inhibitor/activator using purifed enzyme and Km concentrations of substrates (counterscreen for miR-21 project); Luciferin 4-monooxygenase (Photinus pyralis), P08659; purified FLuc, Km substrates, luminescence inhibition; Potency, µM (highest dose often 57.5 µM), for inactives: at the top dose activity change, negative = inhibition, usual class: inhibitors; 360,000 tested, 6.9% active; AID 588342, 2011;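 also: plate controls were vehicle for no effect and reference inhibitor for full effect; nearly all actives have a fitted effect of over 55% in size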
Target sequence (P08659 whole entry, looked up): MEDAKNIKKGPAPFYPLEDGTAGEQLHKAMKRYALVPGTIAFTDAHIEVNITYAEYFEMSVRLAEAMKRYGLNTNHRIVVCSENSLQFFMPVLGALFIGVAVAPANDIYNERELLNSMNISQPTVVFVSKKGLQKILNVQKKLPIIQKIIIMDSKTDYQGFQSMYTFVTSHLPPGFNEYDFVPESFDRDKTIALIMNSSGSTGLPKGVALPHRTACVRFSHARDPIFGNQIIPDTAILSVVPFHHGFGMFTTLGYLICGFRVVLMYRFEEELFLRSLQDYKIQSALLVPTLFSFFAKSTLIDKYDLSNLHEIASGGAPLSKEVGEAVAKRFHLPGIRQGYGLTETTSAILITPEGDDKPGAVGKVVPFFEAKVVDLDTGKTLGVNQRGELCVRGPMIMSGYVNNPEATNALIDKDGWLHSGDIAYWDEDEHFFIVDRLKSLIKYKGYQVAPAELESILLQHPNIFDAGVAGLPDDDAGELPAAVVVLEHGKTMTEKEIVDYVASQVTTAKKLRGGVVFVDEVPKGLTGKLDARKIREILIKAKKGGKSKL
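Biochemical qHTS of compounds, final roughly 60 µM downward over six points, against 10 nM purified firefly luciferase using Km concentrations of substrates (10 uM D-luciferin, 10 uM ATP) in Tris acetate pH 7.5 buffer; luminescence output.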
ELG1 DNA repair – qHTS screen for small molecules that inhibit ELG1-dependent DNA repair in human embryonic kidney (HEK293T) cells expressing luciferase-tagged ELG1. AID 504467, 2011. Potency, µM (series often up to 46.1 µM), for the others: top-dose activity change, negative = inhibition, usual class: inhibitors. HEK293T ELG1-luciferase reporter, luminescence, 16 h; DNA damage induced by 5-fluorouridine. 330,000 tested, 2.3% active; also: % is scaled to controls: 0 for no effect and ±100 for the full control effect; nearly all actives have a fitted effect of over 55% in size
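Quantitative HTS, concentration-response format. 2,000 cells/well co-treated with 5-fluorouridine and compound, 16 hr in 5% CO2 at 37 °C; ONE-Glo luminescence read after 30 min.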
SMN2 splice enh – qHTS Assay for Enhancers of SMN2 Splice Variant Expression; 210,000 tested, 2.8% active; Potency, µM (series often up to 46.1 µM), without a hit: at the highest dose activity change, positive = activation, actives largely listed as activators; AID 1458, 2008; HEK293 SMN2-luciferase splicing reporter, luminescence, 30-36 h; also: % of control where 0% means no effect; nearly all actives have a fitted effect of over 55% in size
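HEK293 cells carry an SMN2 minigene-luciferase reporter in which exon 7 inclusion puts luciferase in frame. Cells were seeded at 2000 cells/well, attached for 10-12 hours, then exposed to compounds for 30-36 hours at 37C before ONE-Glo luminescence.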
NPC1 prom act – qHTS Assay for NPC1 Promoter Activators; Huh7 NPC1 promoter luciferase reporter, 24 h; Potency, µM (titrated, usually from 9.22 µM), for inactives: at the top dose activation, actives largely listed as activators; 320,000 tested, 2.4% active; AID 485313, 2010; also: % of control where 0% means no effect; nearly all actives have a fitted effect of over 60% in size
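Huh7 cells stably carrying NPC1 promoter–luciferase, plated in Opti-MEM with 10% FBS for 2 h, were exposed to compound in DMSO for 24 h at 37 °C; luciferase reagent was added for 10 min and luminescence read.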
Rab9 promoter act – qHTS Assay for Rab9 Promoter Activators; Huh7 Rab9 promoter-luciferase reporter, luminescence, 24 h; Potency, µM (highest dose often 9.22 µM), for the others: at the top dose activation, negative = inhibition, usual class: activators; 320,000 tested, 2.8% active; also: % of control where 0% means no effect; nearly all actives have a fitted effect of over 60% in size
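Huh7 reporter line, Rab9 promoter upstream of luciferase. Compound exposure 24 h at 37 °C in reduced-serum medium with 10% FBS. Read-out: luminescence.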
An asterisk follows results filed as active; ? = inconclusive; · = not tested or not shown; [ ] = remark or other dose. An excerpt weighted towards active compounds, which were near 9.3% of everything screened. Calls follow the shape of the dose curve; as a rule, active = well fitted curve in the direction sought with a large enough effect; inconclusive = small, poorly fitted or top-dose-only effect, or another doubt; inactive = no such curve, though single readings can be large; an effect the other way counts as inactive or inconclusive. Potency is read from the fitted curve at half-maximal effect.

SMILES	ELG1 genotox	FLuc counter	ELG1 DNA repair	SMN2 splice enh	NPC1 prom act	Rab9 promoter act
N#CC1(NC(=O)COC(=O)CNC(=O)c2sc3ccccc3c2Cl)CCCCC1	2.8%	?	11.8%	·	-2.9%	-3.2%
COc1ccc(Cc2nnc(NC(=O)c3cccs3)s2)cc1	?	?	?	-7.0%	-0.1%	0.9%
Cc1ccc(NC(=S)N2CCCCC2)cc1C	14.1%	23.9µM*	?	·	-2.5%	26.2%
Cc1ccc(NC(=O)CCc2c(C)nn(-c3ccc(N4CCCCC4)nn3)c2C)cc1	9.7%[9.26 µM]	10.7µM*	?	·	1.58µM*	?
COc1cc(OC)cc(C(=O)Nc2sc3c(c2C(N)=O)CCC3)c1	10.0%	-16.8%	?	·	25.7%	?
CCC(C(=O)NC1CCCC1)n1c(SCc2cccc(C)c2)nc2ccncc21 (stereo unspecified)	-5.0%	?	0.9%	-23.8%	0.8%	-4.2%
O=C(O)Cn1cc(/C=C2/NC(=O)N(c3ccc(Cl)cc3)C2=O)c2ccccc21	-8.3%	?	-3.9%	-3.3%	-1.9%	1.0%
COc1ccc(Cc2nc(-c3cccc(C)c3)no2)cc1	?	13.5µM*	?	23.6%	?	?
COc1ccc(OC)c(C(=O)N/N=C/c2ccccn2)c1	-1.9%	?	2.8%	·	2.6%	-1.2%
CC1(c2ccc(Cl)cc2)NC(=O)N(CC(=O)Nc2ccc(F)cc2)C1=O (stereo unspecified)	-1.5%	2.0%	-3.3%	·	-2.1%	-1.1%
CCn1c(NC(=O)c2cccc(Cn3cc(Cl)cn3)c2)nc2ccccc21	-0.2%	1.2%	?	-52.0%	7.2%	-2.1%
O=C(NCC(=O)N(Cc1cccs1)C(C(=O)NC1CCCCC1)c1ccco1)c1ccco1 (stereo unspecified)	-1.7%	-2.7%	?	7.4%	-4.0%	-3.7%
CS(=O)(=O)N(CC(=O)N1CCOCC1)c1cc(C(F)(F)F)ccc1Cl	-4.0%	0.2%	-9.2%	·	0.1%	7.9%
CCc1ccc(NC2CC(=O)N(CCc3ccc(OC)c(OC)c3)C2=O)cc1 (stereo unspecified)	-2.5%	0.0%	?	-3.8%	-1.7%	-2.0%
O=C(Nc1nc2ccsc2c(=O)s1)c1ccc(F)cc1Cl	9.2µM*	0.536µM*	?	·	0.708µM*	0.562µM*
O=C(NCCN1CCOCC1)/C(=C/c1ccccc1)NC(=O)c1ccccc1	1.5%	-1.1%	15.5%	·	3.0%	1.2%
CN(C)S(=O)(=O)c1ccc(C(=O)NCCSc2c(-c3ccc(Cl)cc3)[nH]c3ccccc23)cc1	·	1.4%	·	-10.0%	·	·
COC(=O)c1ccc(COc2ccc(C=O)cc2)o1	2.0%	-14.7%	16.2%	·	2.4%	-3.0%
Cn1ccs/c1=N\C(=O)Nc1cccc(Cl)c1	5.17µM*	7.57µM*	?	·	0.891µM*	0.708µM*
Nc1nc(Nc2cccc(C(F)(F)F)c2)sc1C(=O)c1ccccc1	·	-0.6%	·	·	·	·
Cc1cc(C)cc(C(=O)Nc2ccc(N3CCCC3)cc2)c1	?	1.9µM*	?	8.91µM*	2.24µM*	1µM*
Cc1[nH]c2ccccc2c1/C=N/Nc1cccc(C(=O)O)c1	?	2.69µM*	?	·	1.58µM*	2µM*
O=C(/C(=N/N=C/c1ccc(O)c(O)c1O)c1ccccc1)c1ccccc1	-2.5%	-6.7%	-18.4%	3.16µM*	0.6%	-2.3%
O=C(Nc1ccc(N2CCCCC2)cc1)c1ccccn1	?	0.0675µM*	?	-76.6%	?	?
NNC(=O)c1cc2c(N3CCC(Cc4ccccc4)CC3)ncnc2s1	-5.8%	-9.5%	23.1µM*	-46.4%	-3.3%	0.1%
SMILES	ELG1 genotox	FLuc counter	ELG1 DNA repair	SMN2 splice enh	NPC1 prom act	Rab9 promoter act
COc1ccc(Cl)cc1NC(=O)CN(C)C(=O)Cn1c(=O)oc2ccccc21	-9.1%	5.8%	21.8%	·	1.2%	-3.3%
COc1ccc(OC(=O)c2cnn(-c3ccccc3)c2C)cc1	?	4.78µM*	?	?	3.16µM*	3.16µM*
O=C(Cn1c(NCCO)nc2ccccc21)N1CCN(Cc2ccccc2)CC1	1.5%	-0.7%	-4.1%	20.9%	0.9%	-4.3%
COc1ccc(/C=N\Nc2ccccn2)c(OC)c1	?	3.38µM*	?	·	?	?
Cc1ccc(NC(=O)Nc2ccc3nc(N4CCN(C)CC4)cc(C)c3c2)cc1C	·	-14.7%	·	·	·	·
Cc1cccc(C(=O)Nc2cccc(C(=O)N/N=C/c3cccc(C)n3)c2)c1	-0.5%	16.9µM*	-6.9%	·	0.8%	2.2%
Cc1ccc(NC(=O)CSc2nnc(Cc3csc(C)n3)o2)cc1	5.0%	-11.9%	?	·	6.1%	5.1%
CCOC(=O)C1=C(C)NC2=C(C(=O)c3ccccc32)C1c1ccc([N+](=O)[O-])o1 (stereo unspecified)	-5.6%	-8.4%	?	·	-0.5%	-0.3%
Cc1ccc(C(=O)Nc2nc3ccccc3s2)s1	?	0.536µM*	?	-13.7%	0.631µM*	0.398µM*
Cc1cc2ccccn2c1C(=O)Nc1ccc(Cl)cc1	?	?	?	13.8%	12.6%	?
CCS(=O)(=O)NCCc1csc(-c2ccccc2)n1	12.0%	?	?	-12.2%	22.2%	?
O=Cc1ccc(OCc2ccccn2)cc1	14.5%	?	?	15.8µM*	-0.9%	-2.6%
Cc1ccc(Nc2cc(C)c3c(O)cccc3n2)cc1C	?	9.53µM*	?	·	?	?
CC1(C)CC(=O)C(N=Nc2ccc(-c3ccccc3)cc2)=C(O)C1	?	2.13µM*	?	18.3%	5.4%	14.9%
CCCCC(=O)Nc1ccc2oc(-c3ccncc3)nc2c1	17.8%	-20.0%	11.1%	-5.9%	2.1%	4.0%
COc1ccc(NC(=S)N(CCc2c(C)[nH]c3ccc(C)cc23)Cc2ccco2)cc1	-4.0%	0.4%	?	-13.3%	-0.3%	-14.6%
Cc1nnc(SCc2cc([N+](=O)[O-])cc3c2OCOC3)[nH]c1=O	0.9%	-3.5%	14.7%	·	6.0%	-0.6%
CCCn1cnc2cc(NCc3ccc(Br)cc3)ccc21	?	10.7µM*	?	·	?	3.55µM*
COc1cc(-c2cc(C(=O)NCCc3ccc(S(N)(=O)=O)cc3)c3ccccc3n2)cc(OC)c1OC	-2.6%	-14.9%	4.11µM*	·	1.5%	-4.5%
